Compounds without any hit were thinned out: in the full panel of roughly 83,000, 20% have a hit.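 The test compound was applied at a single concentration to cells in 96-well plates for 48 hours, and percent growth was recorded.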 Unmarked numbers belong to inactive results. Active and inactive are the calls of the source. Rule for the calls: active = growth percent below 10; inactive = the rest.

Holding throughout (experiment): NCI-60 one-dose screen, 48 h (100 = growth as untreated, 0 = no growth, -100 = all killed)
What all share (conditions): 10 µM unless noted

Assay [1] relates to HCT-15 colon.
Assay [2] concerns HT29 colon.
For assay [3], the system named is SNB-75 CNS.
Assay [4] relates to SNB-19 CNS.
In assay [5] the test system is U251 CNS.
Assay [6] has as its system PC-3 prostate.
In assay [7] the test system is SK-MEL-5 melanoma.
Assay [8] concerns UACC-62 melanoma.
Assay [9] deals with SK-MEL-28 melanoma.
Assay [10] has as its system LOX IMVI melanoma.

For the compound `COc1ccc(C(Cc2ccccc2)NCCN2CCOCC2)cc1` (stereo not given), the growth in assay [1] was 99.8%; in assay [2], 87.7%; in assay [3] it was 97.4%; in assay [4], 106%; in assay [5], 108%; in [6], 93.8%. Moreover, the growth in [7] is 108%; in assay [8], 100%; in [9], 103%.
With `Cc1ccc(-c2nc(N3CCN(C(=O)Nc4ccc(Cl)c(C(F)(F)F)c4)CC3)c3ccccc3n2)cc1`, the growth in assay [1] is 70.3%; in [2], 75.2%; in assay [3], 66.2%; in [4], 86%; in assay [5], 79.6%; in assay [6] it was 49.6%. The growth in [7] is 84.3%; in assay [8] it was 70%; in assay [10], 65.4%; in [9], 89.2%.
As for `Fc1cc(-c2nnc3sc(-c4ccc(Cl)cc4Cl)nn23)c(Cl)cc1Cl`, the growth is 90.7% in assay [1]; 72.1% in assay [2]; 49.1% in [3]; 79.5% in assay [4]; 75.5% in assay [5]; 94.4% in assay [6]. Moreover, the growth in [7] is 67.4%; in assay [8], 92.3%; in [10], 96.2%; in assay [9], 69.3%.
Turning to `C=C1CC[C@@]2(C#N)[C@H]3[C@H](CC[C@@H]2C)[C@@H](C)C[C@@H](CC(C)(C)C#N)[C@H]13`, the growth in assay [1] is 43.6%; in assay [2], 46.8%; in [3], 44.6%; in assay [4], 56.4%; in assay [5], 46.4%; in assay [6], 23.2%. In addition, the growth was 37.5% in assay [7], 43.5% in assay [8], 26.6% in [10] and 60.3% in assay [9].
As for `COc1ccc(CN2c3ccccc3Sc3ccccc32)c(F)c1`, the growth is 35.4% in [1]; 3.61% (active) in assay [2]; -5.99% (active) in assay [3]; 40.9% in assay [4]; 30% in assay [5]; 30.3% in assay [6]. Also, the results for the growth in assay [7], in assay [8] and in assay [9] were 25.8%, 33.1% and 53%, respectively.
`COc1ccc(C(=O)N=Nc2c(O)n(C)c3ccccc23)cc1`: the growth in [1] is 91.6%; in assay [2], 103%; in assay [3] it was 91.6%; in assay [4] it was 87.3%; in [5], 98.5%; in [6], 90.9%. Besides, the growth in assay [7] was 89.1%; in assay [8], 90.6%; in assay [9], 107%.
Take `Oc1ccc(CCl)c2cccnc12`: the growth in assay [1] was 36.6%; in [2], 104%; in assay [3] it was 64.7%; in assay [4], 80.6%; in [5], 59.7%; in [6] it was 83.6%. The growth is 89.9% in assay [7], 100% in assay [8] and 82.9% in assay [9].
Regarding `C[C@]12CC[C@@H]3c4cc(OC(F)F)c(OS(N)(=O)=O)cc4CC[C@H]3[C@@H]1CC[C@@H]2OS(N)(=O)=O`, the growth in assay [1] is 20.1%; in [2], 106%; in assay [3], -3.22% (active); in assay [4], 53.6%; in assay [5], 33.1%; in [6], 52.2%. The growth is 27% in assay [7], 54.1% in [8], 32.8% in assay [10] and 50% in assay [9].
Take `CN(C)CCN1CCN(c2ncccc2C2Nc3ccccc3-n3cccc32)CC1` (stereo not given): the growth was 101% in [1]; 101% in assay [2]; 88.3% in [3]; 106% in assay [4]; 105% in assay [5]; 102% in [6]. Moreover, the growth is 104% in assay [7], 105% in assay [8] and 105% in [9].
`O=c1c2cc(F)ccc2sc2c(NCCCNCCO)nc3ccc(F)cc3c12`: the growth was 47.9% in assay [1]; -0.699% (active) in assay [2]; 54.2% in assay [3]; 72.6% in [4]; 38.4% in assay [5]; 50.6% in assay [6]. For the same compound, the growth in assay [7] was 80.7%; in assay [8] it was 88.6%; in [9], 94%.
On to `O=C(Nc1nc2ccc(F)cc2s1)c1cccnc1Nc1ccc(Cl)cc1Cl`, for which the growth in assay [1] was 16.9%; in [2] it was 7.92% (active); in [3], 34.7%; in assay [4], 20.2%; in [5] it was 15.8%; in assay [6], 3.63% (active). Also, the growth is -2.74% (active) in assay [7], 20.1% in [8], 32.5% in [10] and 37.8% in [9].
Turning to `CN1CCN(Cc2ccc(NC(=O)c3ccc(C(C)(C)C)c(C#Cc4cnc5cccnn45)c3)cc2C(F)(F)F)CC1`, the growth in assay [1] was -73.2% (active); in assay [2] it was -83.5% (active); in assay [3], 74.8%; in [4] it was -63.1% (active); in [5] it was -87.9% (active); in [6], -65.6% (active). Besides, the growth in assay [7] is -60.3% (active); in assay [8] it was -71% (active); in assay [10], -87.7% (active); in [9], -68.8% (active).
`COc1ccc2c(c1)nc(NNC(=O)c1cnccn1)c1cccn12`: the growth in [1] was 21.5%; in assay [2], 27.2%; in [3], 70.5%; in [4] it was 31.3%; in assay [5] it was 27.3%; in assay [6] it was 39.4%. The growth was 26.4% in assay [7], 11.5% in [8], 9.17% (active) in [10] and 25.1% in assay [9].
Turning to `CC1=C(C)C(=O)C(Nc2cccc(C(=O)OC(C)(C)C)c2)=C(Br)C1=O`, the growth in assay [1] was 73.2%; in [2], 118%; in assay [3], 59.7%; in [4], 84.6%; in assay [5] it was 90.7%; in [6], 71.7%. For the same compound, the growth is 96% in assay [7], 79.2% in [8], 34.9% in assay [10] and 101% in assay [9].
For the compound `Nc1cc2c(cc1Br)-c1cc(Cl)ccc1C2=O`, the growth in [1] is 102%; in [2] it was 102%; in [3], 96.8%; in [4] it was 104%; in assay [5], 98.1%; in assay [6] it was 95.2%. The growth in [7] was 90.9%; in assay [8], 96.3%; in [10], 102%; in assay [9], 106%.
For the compound `Cn1cc(-c2cc3ncnc(Nc4ccc(CC(=O)Nc5cc(C(C)(C)C)on5)cc4)c3s2)cn1`, the growth in assay [1] is 18.6%; in assay [2] it was 27.4%; in assay [3] it was 54%; in assay [4] it was 86.1%; in assay [5], 54.2%; in [6], 47%. Also, the growth was 52.1% in assay [7], 30% in assay [8], 25.8% in assay [10] and 44% in assay [9].
As for `CN(C)CC#Cc1ccc2ncc(C#N)c(Nc3ccc(F)c(Cl)c3)c2c1`, the growth in assay [1] is 32%; in [2], 66%; in assay [3] it was 48.1%; in assay [4], 76.4%; in assay [5], 63.8%; in assay [6], 40.5%. Moreover, the growth in assay [7] is 51.4%; in assay [8], 42.9%; in assay [10], 49%; in [9] it was 69.4%.
Consider `N#Cc1c(-c2ccccc2)nc(SCC(=O)Nc2nc(-c3ccc(Cl)cc3)cs2)[nH]c1=O`, for which the growth is 104% in assay [1]; 93.3% in [2]; 84.3% in assay [3]; 101% in [4]; 95.3% in assay [5]; 91.6% in assay [6]. For the same compound, the growth in [7] is 97.9%; in [8] it was 88.4%; in assay [9], 101%.
For `COc1ccc(-c2cc(-c3cc(OC)c(OC)c(OC)c3)nc(N3CCOCC3)c2C#N)cc1`, the growth is 66.6% in assay [1]; 76.1% in assay [2]; 72.3% in assay [3]; 86.7% in assay [4]; 64.5% in [5]; 62.7% in assay [6]. Besides, the growth in assay [7] was 75.3%; in [8], 57.5%; in [9], 56.8%.
For the compound `CCN(CC)CCCNc1nc2ccccc2c2c(=O)c3cc(Cl)ccc3sc12`, the growth was 36.2% in assay [1]; 11.7% in [2]; 68.3% in [3]; 79.6% in assay [4]; 41.5% in assay [5]; 54.7% in assay [6]. Further, the growth was 92.7% in [7], 73.8% in [8], -81.2% (active) in [10] and 84.3% in assay [9].
As for `COc1ccc2sc3c(NCCO)nc4ccccc4c3c(=O)c2c1`, the growth is 81% in assay [1]; 101% in assay [2]; 103% in [3]; 95.4% in assay [4]; 93.1% in assay [5]; 91.4% in assay [6]. For the same compound, the growth was 93.7% in [7], 94.5% in [8], 88% in assay [10] and 122% in [9].
On to `O=C(O)CCC/C=C\C[C@H]1C=CC(=O)/C1=C/C[C@@H](O)CCc1cccc(C(F)(F)F)c1`, for which the growth in assay [1] was -55.8% (active); in [2] it was -8.89% (active); in [3], 72.8%; in [4], 7.63% (active); in assay [5] it was -71.1% (active); in [6], -19.3% (active). In addition, the growth in [7] is -85.9% (active); in assay [8] it was -62.2% (active); in assay [10] it was -60.9% (active); in assay [9] it was -43.6% (active).
`O=C(Nc1ccc(I)cc1F)c1cc(I)ccc1O`: the growth in assay [1] was 4.84% (active); in [2], 78.7%; in [3] it was 1.71% (active); in [4], 17.5%; in assay [5] it was 16.1%; in assay [6] it was 7.79% (active). The growth in assay [7] is -95.8% (active); in assay [8], -24.1% (active); in [10], 8.01% (active); in assay [9], 5.11% (active).
On to `c1ccc(OCc2nnc(-c3ccc(Oc4ccccc4)cc3)o2)cc1`, for which the growth in [1] was 103%; in assay [2], 103%; in [3] it was 98.5%; in assay [4] it was 103%; in [5], 95.4%; in assay [6], 78.9%. In addition, the growth in assay [7] was 100%; in assay [8], 90.9%; in assay [10], 102%; in assay [9], 116%.
Take `CCOC(=O)Cn1c(=O)c2c(c3ccccc3n2C)n2nnc(-c3ccccc3)c12`: the growth in assay [1] is 112%; in assay [2], 100%; in assay [3], 94.2%; in [4], 104%; in assay [5], 107%; in assay [6], 103%. The growth in assay [7] was 98.4%; in assay [8], 102%; in assay [10], 91.1%; in assay [9] it was 107%.
On to `CC/C=C\C[C@@H](O)C/C=C1/C(=O)C=C[C@H]1C/C=C\CCCC(=O)OC`, for which the growth is -31.3% (active) in assay [1]; -58.5% (active) in [2]; 90.8% in assay [3]; 33.7% in assay [4]; 8.72% (active) in assay [5]; -21.1% (active) in assay [6]. For the same compound, the figures for the growth in assay [7], in assay [8] and in assay [9] were -82.2% (active), -50.6% (active) and -32.8% (active), respectively.
Take `Cc1ccc(C(C)C)cc1C(=O)C[n+]1ccccc1`: the growth in assay [1] was 99.7%; in assay [2], 88.2%; in [3] it was 95%; in assay [4], 106%; in assay [5], 104%; in assay [6], 99.1%. Also, the figures for the growth in [7], in [8] and in [9] were 106%, 106% and 97.3%, respectively.
